NR5A2 inv ag – NR5A2 inverse agonism in reporter assay. O00482. HEK293T StAR-luciferase reporter, LRH-1 transfected, 24 h. inhibition, % at 3.6 µM. actives 0.13% (n = 360,000). AID 602396;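 active means inhibition above the mean inhibition of all tested compounds plus 3 SD, cut at about 73% in these data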;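 further: 0% = DMSO wells and 100% = reporter-only cells lacking LRH-1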
NCOA2 inhibitor – human SRC2 (NCOA2) inhibition; Q15596; HEK293 GAL4-SRC2 luciferase reporter, luminescence; inhibition, % at 9 µM; actives 0.17% (n = 370,000); AID 651957;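 active means inhibition above the mean inhibition of all tested compounds plus 3 SD, set per campaign, cut at about 52% in these data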;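 further: 0% = DMSO treated cells and 100% = cells given Gossypol at 36 µM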
EBV LMP1 NFkB – Epstein-Barr LMP1 NF-kappaB reporter inhibition | LMP1-induced NF-kappaB luciferase reporter cells, luminescence | inhibition, % at 12.5 µM | actives 0.69% (n = 350,000) | AID 504558; in the data active means inhibition above about 41%;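 further: 0% = neutral control wells and 100% = reference inhibitor control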
SRC1 inh – inhibitors of human steroid receptor coactivator 1 (SRC1) | Q15788 | HEK293 GAL4-SRC1 luciferase reporter, luminescence | inhibition, % at 3.6 µM | actives 0.12% (n = 360,000) | AID 588354;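 active means inhibition above the campaign mean plus 3 SD, with each screening campaign given its own cutoff, cut at about 60% in these data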;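 further: 0% = DMSO treated cells and 100% = gossypol at 36 µM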
SRC3 inh – inhibits human SRC3 coactivator; Q9Y6Q9; HEK293 GAL4-SRC3 luciferase reporter, luminescence; inhibition, % at 3.6 µM; actives 0.17% (n = 360,000); AID 588352;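 active means inhibition above a per-campaign cutoff, the mean of all compounds plus 3 SD, cut at about 60% in these data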;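 further: 0% = DMSO-treated cells and 100% = gossypol-treated cells at 36 µM; higher means less SRC3-driven luciferase light from the GAL4 reporter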
Active calls of the source: *; ! = repeats disagree. The list is not random: actives were taken first. Their share in the collection is about 0.78%.

CC(C)[C@H]1C(=O)O[C@H](C(C)C)C(=O)N(C)[C@@H](C(C)C)C(=O)O[C@H](C(C)C)C(=O)N(C)[C@@H](C(C)C)C(=O)O[C@H](C(C)C)C(=O)N1C was read as NR5A2 inv ag -15, EBV LMP1 NFkB 56*, SRC1 inh 37 and SRC3 inh 70*.
Screening COc1c2c(cc3c1OCO3)CCN(C)C2 returned NR5A2 inv ag 13, NCOA2 inhibitor 5, EBV LMP1 NFkB 79*, SRC1 inh 6 and SRC3 inh -13.
Cc1cc(C)n(-c2ccc(NN=C(C#N)C#N)cc2)n1 was read as NR5A2 inv ag 11, NCOA2 inhibitor 17, EBV LMP1 NFkB 57*, SRC1 inh 17 and SRC3 inh 39.
Screening CC(=O)OC(C)(C)/C=C/C(=O)C(C)(O)C1C(O)CC2(C)C3CC=C4C(CC(O)C(=O)C4(C)C)C3(C)C(=O)CC12C (stereo unspecified) returned NR5A2 inv ag 47, NCOA2 inhibitor 62*, EBV LMP1 NFkB 12, SRC1 inh -3 and SRC3 inh 16.
Screening Cc1[nH]nc2ccc(-c3cncc(OC[C@@H](N)Cc4c[nH]c5ccccc45)c3)cc12 returned NR5A2 inv ag 99*, EBV LMP1 NFkB 90*, SRC1 inh 94* and SRC3 inh 94*.
Screening COOCC1(C(=O)OC)C[C@H](c2ccc(OC)cc2)N(Cc2ccccc2OC)[C@@H]1c1ccccc1C (stereo partly specified) returned NR5A2 inv ag 26 and NCOA2 inhibitor -21.
Cn1c(O)c(C=NCCN2CCOCC2)c(=O)n(C)c1=S was read as NR5A2 inv ag 8, NCOA2 inhibitor -26, EBV LMP1 NFkB -3, SRC1 inh 8 and SRC3 inh 20.
Cc1cc(N(CCCl)CCCl)ccc1C=NNC(=O)c1cccnc1 was read as NR5A2 inv ag 16, NCOA2 inhibitor 15, EBV LMP1 NFkB 74*, SRC1 inh -23 and SRC3 inh 5.
For N=c1c2c(n(Cc3ccc(Cl)cc3Cl)c3c1CCC3)CCCC2 the results were NR5A2 inv ag 82*, EBV LMP1 NFkB 37, SRC1 inh 49 and SRC3 inh 43.
CCOC(=O)C1C(OC(=O)c2ccccc2)CC2CCC1N2C (stereo unspecified) was read as NR5A2 inv ag -5, NCOA2 inhibitor 0, EBV LMP1 NFkB 73*, SRC1 inh -1 and SRC3 inh 5.
For O=C(O)c1cc[c]([Hg][Cl])cc1 the results were NR5A2 inv ag 28, EBV LMP1 NFkB 0, SRC1 inh -24 and SRC3 inh 15.
For CCC(C)C(NC(=O)CCCNC(=O)CCC(=O)OC1O[C@H]2OC3(C)CC[C@H]4[C@H](C)CCC(C1C)C24OO3)C(=O)O (stereo partly specified) the results were NR5A2 inv ag 90*, NCOA2 inhibitor -24, EBV LMP1 NFkB -55, SRC1 inh 47 and SRC3 inh 68*.
`COc1cc(O)c2c(c1)/C=C/C[C@H](O)[C@H](O)[C@@H](O)/C=C/C[C@H](C)OC2=O` gave NCOA2 inhibitor 10.
`Nc1nc(N)c2cnnn2n1` gave NR5A2 inv ag -1, NCOA2 inhibitor 10, EBV LMP1 NFkB -4, SRC1 inh 2 and SRC3 inh 1.
CC[C@H](C(N)=O)N1CCCC1=O was read as NCOA2 inhibitor -26.
`Fc1cccc(F)c1-c1nc(-c2ccc(Cl)cc2)no1` gave NR5A2 inv ag -28, NCOA2 inhibitor -36, EBV LMP1 NFkB -56, SRC1 inh -51 and SRC3 inh -55.
CC[n+]1c(/C=C/C=C/c2ccc(N(C)C)cc2)sc2ccccc21 was read as NR5A2 inv ag 59, NCOA2 inhibitor -21, EBV LMP1 NFkB 39, SRC1 inh 34 and SRC3 inh 62*.
`CC1=CC2OC3CC4OC(=O)C=CC=CC(=O)OCCC(C)C(O)C(=O)OCC2(CC1O)C4(C)C31CO1` (stereo unspecified) gave NR5A2 inv ag 97*, EBV LMP1 NFkB 85*, SRC1 inh 94* and SRC3 inh 93*.
